This assay has as its system EPHA4. As to conditions: concentration: 1 μM, replicates: in singlicate; n = 1.
Regarding `Cc1ccc(C(=O)Nc2ccc(Nc3ccnc4cc(-c5nccs5)ccc34)cc2O)cc1.Cl` [GW494702], the “%Inh” value is reported as 9%.
`CC(C)c1nc(-c2cccc(NS(=O)(=O)c3c(F)cccc3F)c2F)c(-c2ccnc(Nc3ccc(N4CCOCC4)nc3)n2)s1` [GSK2008607]: the “%Inh” value is 74%.
Consider `Cl.c1ccc(-c2ccc3c(Nc4ccc5[nH]ccc5c4)ccnc3c2)nc1` [GW440138], for which the “%Inh” value worked out at 0%.
Consider `Nc1ncc(-c2cccnc2)c2scc(-c3ccc4c(c3)CCN4C(=O)Cc3ccccc3)c12` [GSK683281], for which the “%Inh” value is listed as 7%.
On to `COc1cc(Nc2nccc(-c3c(-c4cccc(NC(=O)c5c(F)cccc5F)c4)nn4ccccc34)n2)cc(OC)c1OC` [GSK323521], for which the “%Inh” value turned out to be 0%.
With `CCc1ccc(-c2ccc3c(c2)-c2c(cnn2C)S(=O)(=O)N3C)cc1` the figure was 1%; with `COC(=O)Nc1nc2cc(Oc3ccc(NC(=O)Nc4cc(C(F)(F)F)ccc4F)cn3)ccc2[nH]1.Cl.Cl` [GW681170], 81%; with `Cc1occc1-c1ncc(OC[C@@H](N)Cc2c[nH]c3ccccc23)cc1-c1ccc2[nH]nc(C)c2c1.O=C(O)C(F)(F)F` [GSK682037], 0%.
For `O=C(Nc1cccc(Oc2ccc3nc(NC(=O)C4CC4)cn3n2)c1)c1ccccc1C(F)(F)F` the value was 28%; for `CSc1cccc2c(-c3ccncn3)c(-c3ccc(F)cc3)nn12` [GW514786], 0%.
Regarding `COc1cc(Nc2ncc3c(C)nc(-c4cc5ccccc5[nH]4)n3n2)cc(OC)c1OC` [GW869516], the “%Inh” value was 46%.
Turning to `O=C(Nc1cccc(-c2nn3ccccc3c2-c2ccnc(Nc3cccc(C(F)(F)F)c3)n2)c1)c1c(F)cccc1F` [GSK292658], the “%Inh” value was 5%.
In the case of `CNC(=O)c1ccccc1Nc1nc(Nc2ccc(N3CCOCC3)cc2)ncc1Cl.Cl` [GSK1576028], the “%Inh” value came out at 29%.
Regarding `Cl.c1ccc(-c2ccc3c(Nc4ccc5[nH]ncc5c4)ccnc3c2)nc1` [GW440137], the “%Inh” value came out at 2%.
With `Cl.Cl.NCC(NC(=O)c1cc(-c2ccccc2)c(-c2ccnc3[nH]ccc23)s1)c1ccccc1` (stereo not shown) [GSK1321561], the “%Inh” value is 2%.
In the case of `COc1cc2c(cc1OCCN1CCNCC1)ncc1c3ccc(C#N)cc3[nH]c21`, the “%Inh” value was 1%.
Turning to `CCn1c(-c2nonc2N)nc2c(C#CC(C)(C)O)ncc(OCCCCN)c21.O=C(O)C(F)(F)F.O=C(O)C(F)(F)F` [GSK507274], the “%Inh” value was 8%.
Consider `COc1cc(Nc2nccc(-c3c(-c4cccc(NC(=O)c5c(F)cccc5F)c4)nn4ncccc34)n2)cc(OC)c1OC` [GSK327238], for which the “%Inh” value is reported as 65%.
As to `COc1cc(Nc2nccc(N3CCC(NC(=O)Nc4cccc(C(C)=O)c4)C3)n2)cc(OC)c1OC` (stereo not shown) [GSK1379753], the “%Inh” value was 3%.
For `CN(C)S(=O)(=O)c1cc(-c2ccc3nccc(-c4cccc(S(N)(=O)=O)c4)c3c2)cnc1N` [GSK1669921] the value was 20%; for `COCCOCCOc1cc2ncc3c4ccc(C#N)cc4[nH]c3c2cc1OC`, 23%.
For the molecule `Nc1n[nH]c2cnc(-c3ccccc3)cc12` [SB-642124], the “%Inh” value came to 12%.
For `CN1CCN(CCCNc2nccc(-c3c(-c4ccc(F)cc4)nn4cc(C(F)(F)F)ccc34)n2)CC1` [GW621581] the value was 1%.
As for `Nc1ncnc2c1nc(-c1ccccc1)n2-c1ccccc1` [SKF-97293], the “%Inh” value was 30%.
Take `Cl.NC(=O)c1cccc(Nc2nccc(Nc3ccc(Oc4c(Cl)cccc4Cl)c(Cl)c3)n2)c1` [GW659009]: the “%Inh” value was found to be 0%.
As for `Cc1ccc(F)c(C(=O)Nc2cccc(-c3nn4ccccc4c3-c3ccnc(Nc4cccc(F)c4)n3)c2)c1F` [GSK361061], the “%Inh” value was determined as 20%.
For `COc1cccc(-c2ccc3c(NC(=O)C4CC4)n[nH]c3n2)c1` [SB-710903], the “%Inh” value was determined as 20%.
With `CC(=O)N1CCN(c2ccc(Nc3nccc(-c4sc(C(C)C)nc4-c4cccc(NS(=O)(=O)c5cccc(Cl)c5)c4)n3)cn2)CC1` [GSK1660437] the figure was 0%; with `C[C@@H]1CC[C@@H](C(=O)Nc2ccccc2)CN1c1cc(-c2ccc3c(N)n[nH]c3c2)nc(N)n1` [GSK2286062], 0%; with `Clc1ccc(-c2nn3ncccc3c2-c2ccnc(Nc3ccc4c(c3)OCCO4)n2)cc1` [GW829116], 12%.
As to `Cc1ccc(C(=O)N2CC[C@@H](O)C2)cc1-n1c(C)cc(OCc2ccc(F)cc2F)c(Br)c1=O`, the “%Inh” value is listed as 0%.
Consider `CC(=O)Nc1nc2cnc(Nc3cc(NC(=O)c4cccc(C5(C#N)CC5)c4Cl)ccc3C)nc2s1`, for which the “%Inh” value is reported as 59%.
For `c1ccc(-c2cnc3nccnn23)cc1` [AH20685], the “%Inh” value is on record as 0%.
As for `CCn1c(-c2nonc2N)nc2c(C#CC(C)(C)O)nc(OC[C@H](N)c3ccccc3)cc21` [GSK943949], the “%Inh” value amounted to 0%.
As to `Cl.Cl.NCC(C(=O)Nc1cc(Br)c(-c2ccnc3[nH]ccc23)s1)c1ccccc1` (stereo not shown) [GSK1269851], the “%Inh” value is given as 28%.
With `COc1cccc(C2=C(Nc3ccc(Cl)c(C(=O)O)c3)C(=O)NC2=O)c1` [SB-390769], the “%Inh” value was 0%.
With `Cc1cccc(Nc2nc(N[C@H]3CCNC3)ncc2C(N)=O)c1.Cl` [GSK2197149] the figure was 8%.

For the origin of these results see article PMC5540273 (PLoS ONE, 2017).
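Further: KINOMEscan kinase panel screen.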
